The values that follow come from PubChem BioAssay AID620 (Sanford-Burnham Center for Chemical Genomics, 2007).

The campaign covered roughly 87,000 compounds. About 360 (0.41%) were called active. Rule as the data show it: active = cytotoxicity above about 50%; inactive = the rest. The full list was thinned out, with actives kept by preference.

This assay is described as follows: cytotoxicity in HT1080 fibrosarcoma cells, cell-based, fluorescence readout (AID 620).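 Also: cells exposed to compound overnight then 4 h with Alamar Blue; 0% = vehicle DMSO and 100% = killing control.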 The following applies: HT1080 viability, at 10 µM, hits give high values.
With `N#CC1=C(N)Oc2cc3ccccc3cc2C1c1cccs1` (centres undefined), the cytotoxicity was -2.7% (inactive). On to `Cc1ccc2c(c1)[C@@H]1CN(C)CC[C@@H]1N2S(=O)(=O)c1ccc(F)cc1`, for which the cytotoxicity was 3.2% (inactive). In the case of `CCOc1ccc(-c2cc(C(=O)N3CCN(C)CC3)c3ccccc3n2)cc1` it was 3.8% (inactive). In the case of `CC1=CC(C)(C)Nc2ccc(OC(=O)c3cccnc3)cc21` it was 14.7% (inactive). In the case of `CCCCOc1ccc(C(=O)N2CC(C)OC(C)C2)cc1` (centres undefined) it was -6.4% (inactive); in that of `O=C(Cc1n[nH]c(=O)c2ccccc12)OCC(=O)c1ccc2c(c1)OCCO2`, 60.4% (active).

`CC1CCCCC1NC(=O)CCn1c(=O)oc2ccccc21` (centres undefined): the cytotoxicity is -4% (inactive). In the case of `CC(C)(C)c1cc(NCCCn2ccnc2)n2ncc(-c3ccc(Cl)cc3)c2n1` it was -4.9% (inactive); in that of `COc1ccccc1-n1cnc2cc(NCc3ccco3)ccc21`, 59.5% (active); in that of `Cc1cccc(OCCn2c(NC(=O)c3ccco3)nc3ccccc32)c1`, 5.5% (inactive). In the case of `COc1cccc(OCCSc2nnc3sc4ccccc4n23)c1` it was 12.4% (inactive); in that of `O=C(CNS(=O)(=O)c1ccc(F)cc1)N1CCN(c2ccccc2)CC1`, 7% (inactive); in that of `Nc1[nH]c(=S)[nH]c(=O)c1-c1ccccc1`, -5% (inactive). In the case of `COc1ccc2nc(NCCO)[nH]c2c1` it was 3.7% (inactive). On to `O=C(O)C1CC=CCC1C(=O)N1CCc2ccccc21` (centres undefined), for which the cytotoxicity is -3.6% (inactive).

Regarding `Fc1ccc2[nH]c3c(N4CCN(c5ccccc5)CC4)ncnc3c2c1`, the cytotoxicity is -4.2% (inactive). In the case of `CCOc1ccccc1NC(=O)CN(c1cc(C)cc(C)c1)S(=O)(=O)c1c(C)noc1C` it was -7.8% (inactive); in that of `CCOC(=O)c1cn(CC(=O)Nc2ccc(C)cc2)nn1`, -1.5% (inactive).

In the case of `COc1ccc(O)c(C(=O)c2cc(C#N)c(=O)n(CCN3CCOCC3)c2)c1`, the cytotoxicity is 7% (inactive). In the case of `COc1ccc(NS(=O)(=O)c2cc(C(=O)O)ccc2C)cc1` it was -2.1% (inactive). As for `Cc1cc(NC(=O)C2CC(c3ccc(Cl)cc3)=NO2)no1` (centres undefined), the cytotoxicity was -7.6% (inactive). In the case of `O=C(NCc1ccccc1)C1CCN(S(=O)(=O)N2CCCCCC2)CC1` it was -5.9% (inactive). Consider `CCn1cc(C(=O)O)c(=O)c2cnc(N3CCN(C(=O)Nc4cccc5ccccc45)CC3)nc21`, for which the cytotoxicity was -1.8% (inactive). `CN1CCN(CCCN2c3ccccc3Sc3ccc(Cl)cc32)CC1`: the cytotoxicity is 6% (inactive). For `CCOC(=O)C1=C(N)n2c(s/c(=C\c3cccs3)c2=O)=C(C(=O)OCC)C1c1cccs1` (centres undefined), the cytotoxicity was 56.3% (active).

Consider `COc1cc(C(=O)Nc2cccc3cccnc23)cc(OC)c1OC`, for which the cytotoxicity was 5.4% (inactive). For the compound `CNC(=S)NN(c1ccccc1)c1ccccc1`, the cytotoxicity was 30.1% (inactive). With `CCOC(=O)N1CCN(C(=O)c2cc(-c3ccc(OCC)cc3)nc3ccccc23)CC1`, the cytotoxicity was 54.9% (active). `COc1ccc(C(=O)N2CCc3cc(OC)c(OC)cc3C2)cc1OC`: the cytotoxicity was -5.5% (inactive).

Consider `CCOC(=O)c1[nH]c(C)c(C(=O)OCC)c1C`, for which the cytotoxicity is 2.3% (inactive). For `Cn1cc(/C=N/n2cnc3scc(-c4ccccc4)c3c2=O)c2ccccc21`, the cytotoxicity is 52.6% (active). As for `CCOc1ccccc1-c1nc(-c2cc3ccccc3nc2OC)no1`, the cytotoxicity was -4.6% (inactive). With `Cc1ccsc1C1NC(=O)c2c(sc3c2CCN(C)C3)N1` (centres undefined), the cytotoxicity is 9.6% (inactive). On to `Nc1c(C(=O)NCc2ccc(F)cc2)c2nc3ccccc3nc2n1CCCN1CCOCC1`, for which the cytotoxicity was 0.2% (inactive). In the case of `CCOC(=O)c1ccc(NC(=O)CC2C(=O)N(c3ccc(F)cc3)C(=O)N2CCC(C)C)cc1` (centres undefined) it was 4.5% (inactive); in that of `CC[C@]1(O)CC2CN(CCc3c([nH]c4ccccc34)[C@@](C(=O)OC)(c3cc4c(cc3OC)N(C=O)[C@H]3[C@@](O)(C(=O)OC)[C@H](OC(C)=O)[C@]5(CC)C=CCN6CC[C@]43[C@@H]65)C2)C1` (some centres undefined), 65.8% (active); in that of `CCOC(=O)c1ccccc1NS(=O)(=O)c1ccc(C)cc1`, 6.9% (inactive). In the case of `COc1cc2c(cc1OC)C1Cc3ccc(OC)c(OC)c3CN1CC2` (centres undefined), the cytotoxicity was -0.8% (inactive). Regarding `Cc1cccc(NC(=O)c2ccc(S(=O)(=O)N(C)C)cc2)n1`, the cytotoxicity was 36.5% (inactive). On to `COc1cc(C2C(C#N)=C(C)NC3=C2C(=O)CC(C)(C)C3)cc(OC)c1O` (centres undefined), for which the cytotoxicity is -2.1% (inactive). For the compound `Cn1c(Cn2nnc3ccccc32)nnc1SCC(=O)NCc1ccc2c(c1)OCO2`, the cytotoxicity was -4.4% (inactive). In the case of `CCOC(=O)C1CCN(C(=O)Nc2ccc3nc(C)c(C)nc3c2)CC1` it was 2.9% (inactive); in that of `N#CCSc1nnc(Cc2cccs2)n1C1CCCCC1`, 11.1% (inactive). In the case of `CC(=O)N1CCc2cc(C(=O)CN3CCCCC3)ccc21` it was -6.3% (inactive). As for `CCOC(=O)N1CCN(S(=O)(=O)c2ccc(OCC)c(C)c2)CC1`, the cytotoxicity was 4.4% (inactive). On to `CCS(=O)(=O)n1nc(-c2ccc(Cl)cc2)nc1N`, for which the cytotoxicity is 0.1% (inactive).

For the compound `COC(=O)COc1ccc(S(=O)(=O)Nc2cc(OC)ccc2OC)cc1`, the cytotoxicity is 2.6% (inactive). In the case of `CN(C)CCCNC(CC(=O)Nc1ccc(Cl)cc1)C(=O)O` (centres undefined) it was -0.1% (inactive). On to `CCN(CC)c1ccc(-c2nn3c(-c4cccnc4)nnc3s2)cc1`, for which the cytotoxicity is 2.9% (inactive).

For the compound `Fc1ccc(N2CCN(c3nc(-c4ccco4)cc(C(F)(F)F)n3)CC2)cc1`, the cytotoxicity was -8.6% (inactive). In the case of `CCn1ncc(C2=NOC(C(=O)Nc3ccc(C)cc3)C2)c1C` (centres undefined) it was 7.8% (inactive); in that of `c1ccc(Nc2ccccn2)cc1`, -6.8% (inactive). In the case of `COc1ccc(C2CC(c3c(O)cc(C)oc3=O)=NCCS2)c(OC)c1` (centres undefined) it was 51.9% (active); in that of `CC1CCCCC1NC(=O)CSc1nncs1` (centres undefined), -0.9% (inactive).

With `O=C(NCc1ccc(F)cc1)C1CCN(C(=O)NCc2ccccc2)CC1`, the cytotoxicity was -1% (inactive). In the case of `COc1ccc(/C=C2\CCc3ccccc3C2=O)cc1Cn1cccn1` it was -6.8% (inactive); in that of `COc1ccc(CN(Cc2cccnc2)S(=O)(=O)c2ccc(-n3cnnn3)c(C)c2)cc1OC`, -6.9% (inactive). In the case of `CCN(CC)C(=O)CN(C#N)c1nc(NC(C)C)nc(NC(C)C)n1` it was -2% (inactive); in that of `COC(=O)[C@@H]1C[C@@H]2CC[C@@H](O)C[C@@H]2N1Cc1ccc(-c2ccccc2)cc1`, 1.4% (inactive).

As for `COCC(=O)Nc1c(C(=O)Nc2ccccc2OC)oc2ccccc12`, the cytotoxicity was -17.1% (inactive). In the case of `CCOC(=O)C1CCN(C(=O)CCCN2C(=O)c3ccccc3C2=O)CC1` it was 5% (inactive). In the case of `CC1=CC(C)(C)N(S(=O)(=O)c2ccc(C)cc2)c2cc(C)ccc21` it was 63.7% (active); in that of `COc1cc(CNc2cc(C)ccc2C)cc(OC)c1OC`, -14.1% (inactive). In the case of `Cc1cccc2cc3c(N)c(C#N)sc3nc12` it was 2.6% (inactive).
